Rows were chosen to be rich in hits. Some 7.9% of all compounds tested hit in one or more screens of this group.
M1 antagonist: antagonists of rat M1 muscarinic receptor; P08482; CHO-M1 cells, Fluo-4 calcium, ACh EC80 antagonist mode; active compounds read low; B-score at 10 µM; hit rate 3.4% among 64,000;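 active = calcium fluorescence response, raw or row-and-column corrected B-score, differing from the plate sample mean either way at a set confidence level, mostly lower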
Target sequence (P08482 whole entry, looked up): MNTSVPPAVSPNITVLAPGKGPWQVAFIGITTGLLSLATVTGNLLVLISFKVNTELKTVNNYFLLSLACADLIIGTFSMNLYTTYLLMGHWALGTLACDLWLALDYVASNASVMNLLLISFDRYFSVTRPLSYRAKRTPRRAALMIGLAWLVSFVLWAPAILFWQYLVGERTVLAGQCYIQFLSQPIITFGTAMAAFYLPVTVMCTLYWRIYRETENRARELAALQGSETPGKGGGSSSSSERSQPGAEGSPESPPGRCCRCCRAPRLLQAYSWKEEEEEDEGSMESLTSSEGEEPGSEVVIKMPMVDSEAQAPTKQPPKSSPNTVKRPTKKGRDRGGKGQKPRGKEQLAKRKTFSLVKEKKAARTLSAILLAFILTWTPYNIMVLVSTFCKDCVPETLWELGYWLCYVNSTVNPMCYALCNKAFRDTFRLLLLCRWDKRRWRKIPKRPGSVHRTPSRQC
PLAP activator: human PLAP activation. purified PLAP enzyme, luminescent substrate read-out; active compounds read high. activation fold at 20 µM. hit rate 1.2% among 96,000. AID 696; in the data active = activation fold above about 2
M1 ag: M1 muscarinic receptor agonism | B-score at 10 µM | CHO-M1 cells, Fluo-4 calcium fluorescence, agonist mode; active compounds read high | hit rate 3% among 64,000;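 active = fluorescence rise, raw or as B-score row- and column-corrected plate score, outside the 99.7% band of its plate's samples, either direction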
Cav3 T inh: human Cav3.2 channel inhibition, primary screen; hit rate 4% among 100,000; Cav3.2-expressing cells, Fluo-4 calcium fluorescence FDSS; active compounds read low; O95180; B-score at 10 µM; AID 449739;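 active = single-dose well whose peak fluorescence ratio is a statistical outlier from its plate by either plate-standardised score or position-corrected B-score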
Her2 expr inh: Her2 kinase expression inhibition; P04626; SKBR-3 HER2 protein level, AlphaScreen, 18-24 h; active compounds read low; HER2 level % of control, % at 10 µM; hit rate 0.69% among 65,000; AID 645;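 active = HER2 level under 5% of the carrier-only control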;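 note: 100% = DMSO carrier and 0% = 500 nM PU-H71 HSP90 inhibitor; lower value means stronger loss of Her2 protein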
M1 antag confirm: M1 muscarinic receptor (rat) antagonism, confirmed; calcium response (max-min fluorescence) at 10 µM; hit rate 43% among 1,700; CHO-M1 cells, Fluo-4 calcium, ACh EC80 antagonism; active compounds read low; shares compounds with M1 antagonist;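 active = calcium response below the same-plate mean of wells given acetylcholine alone at its 80%-effect dose, minus 3 SD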;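 note: raw fluorescence intensity difference in arbitrary instrument units and not normalized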
mGluR4 antag: selectivity test for M1 antagonists: human mGluR4 receptor; CHO-mGluR4 calcium flux, Fluo-4 fluorescence, glutamate EC80; active compounds read low; shares compounds with M1 antagonist; fluorescence response (max-min) at 10 µM; AID 678; hit rate 0.9% among 1,700;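 active = fluorescence response below the plate's average for near-maximal glutamate wells, less 3 SD of those wells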;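 note: raw unnormalized fluorescence span taken in the window right after glutamate addition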
Numbers without * were called inactive; · = no result given.

SMILES	M1 antagonist	PLAP activator	M1 ag	Cav3 T inh	Her2 expr inh	M1 antag confirm	mGluR4 antag
COc1cc(/C=C(/C(=O)c2cccs2)c2nc3ccccc3[nH]2)cc(OC)c1O	·	0.4	·	·	·	·	·
CCC(=O)N1CCc2cc(OC)c(OC)cc2C1COc1ccc(C(=O)OC)cc1 (centres undefined)	-0.006	1.5	0.48	-1.5	98	·	·
COCc1cc(C)nc(SCC(=O)Nc2cccc3cccnc23)c1C#N	-3.9*	1.1	0.42	-0.2	87	643	215
COc1ccc(C(CNC(=O)c2ccc(OCC3CCCO3)cc2)N2CCOCC2)cc1 (centres undefined)	-0.031	1.5	-0.16	0.9	95	·	·
O=C(Nc1ccc(Br)cc1)c1ccc(N2C(=O)C3CC=C(Cl)CC3C2=O)cc1 (centres undefined)	·	0.8	·	0.0014	·	·	·
COc1cccc(-n2c(SCC#N)nnc2-c2cnccn2)c1	0.61	0.9	0.042	0.48	65	·	·
CCOC(=O)c1[nH]c2ccc(Br)cc2c1NC(=O)CCN1CCCCC1	-15*	1.8	-0.58	-1.8	77	25*	143*
Cc1sc2ncnc(OCC(=O)NC(C)C)c2c1C	·	0.9	·	0.002	·	·	·
CCCCN1CCCCC1C(=O)Nc1c(C)cc(C)cc1C (centres undefined)	0.012	1.6	-0.36	0.3	119	·	·
O=C1CC(=C2c3ccccc3-c3ccccc32)C(=O)N1CCN1CCN(c2cccc(Cl)c2)CC1	·	·	·	-0.7	·	·	·
CSc1nc2ccc(S(=O)(=O)N(C)C)cc2s1	·	0.9	·	0.25	·	·	·
COC(=O)CSC1=C(C#N)C(c2ccc(F)cc2)CC(=O)N1 (centres undefined)	-2.2*	1.1	-0.88	-0.095	83	632	197
Cc1ccc(C2CN(C)C3(C(=O)Nc4ccccc43)C23COc2ccccc2C3=O)cc1 (centres undefined)	·	1.5	·	·	·	·	·
CC1(C)Nc2ccccc2N(CCC(=O)N2CCOCC2)C1=O	0.28	1.2	-0.79	-0.3	88	·	·
Cn1c(=O)oc2cc(S(=O)(=O)NCc3ccco3)ccc21	-3.4*	0.8	0.018	0.13	105	690	237
COc1cccc(NC(=O)N2CCN(Cc3nc4ccccc4c(=O)[nH]3)CC2)c1	0.059	·	0.55	·	82	·	·
CCC(Sc1nc(-c2ccccc2)cc(=O)[nH]1)C(=O)O (centres undefined)	0.78	0.9	-0.33	0.72	107	·	·
Cc1cc2oc(=O)cc(CSc3nc(N)cc(N)n3)c2cc1C(C)C	·	1.1	·	0.96	·	·	·
O=C(NCCN1CCOCC1)c1ccc2c(c1)N(Cc1ccccc1F)C(=O)CS2	-3.8*	1.2	0.2	·	101	172*	172
CN1CCN(C(=O)N2c3ccccc3C=Cc3ccccc32)CC1	-18*	1.6	1.8	0.71	88	20*	198
O=[N+]([O-])c1ccc(C2CCCC/C2=N\OCc2cccc(F)c2)c([N+](=O)[O-])c1 (centres undefined)	·	1	·	·	·	·	·
CC1(c2nnc(Cc3ccccc3)o2)CC(c2ccncc2)=NO1 (centres undefined)	·	·	·	0.55	·	·	·
O=C(NCCN1CCCCCC1)c1ccc(CS(=O)(=O)c2ccc(Br)cc2)o1	-3*	1.3	-1.2	0.77	70	470*	240
CCOC(=O)N1CCN(C(=O)CN(c2ccccc2OC)S(=O)(=O)c2ccc(C)cc2)CC1	-2.6*	1.2	0.014	-0.23	·	621	250
CCN1C(=O)c2ccccc2S(=O)c2ccc(C(=O)N3CCN(C(=O)c4ccco4)CC3)cc21 (centres undefined)	-1.3*	1.2	-0.026	0.8	103	485	220
SMILES	M1 antagonist	PLAP activator	M1 ag	Cav3 T inh	Her2 expr inh	M1 antag confirm	mGluR4 antag
Cc1c(C(=O)NCc2ccccc2)c(-c2ccccc2)nn1-c1ccccc1	·	0.8	·	1.1	·	·	·
CCCCn1c(=O)n(Cc2cccc(F)c2)c(=O)c2c1ncn2Cc1ccco1	-1.5*	1	0.33	-4.3	119	515	213
Cc1nn(C)c(C)c1S(=O)(=O)Nc1ccc2c(c1)OCO2	-5.9*	0.9	0.21	0.17	109	559	203
COC(=O)CSc1ncccc1-c1nc2ccccc2[nH]1	-2.3*	0.9	-0.52	1.1	97	682	231
COC(C[C@@H](O)C[C@@H](O)COCc1ccccc1)OC	·	·	·	-0.00076	·	·	·
Clc1cccc(-c2nnc(-c3ccccc3)o2)c1	-1.7*	0.8	-0.33	-1.4	-8.2*	699	252
CC[N+](C)(CC)CCOC(=O)C(O)(c1ccccc1)C1CCCCC1 (centres undefined)	-16*	·	-0.39	-0.071	103	10*	213
O=C1CC(Cc2ccccc2)C(=O)N1CCCn1ccnc1 (centres undefined)	-2.8*	1	0.55	·	·	614	186
COc1ccc(-c2noc(CCC(=O)Nc3ccc(C)c(C)c3)n2)cc1	-3.2*	0.9	-0.0018	6.3e-05	89	647	166
Cc1c(CCC#N)c(N2CCCCC2)n2c(nc3ccccc32)c1C#N	-0.088	·	1.6	·	182	·	·
COC(=O)c1[nH]c2cccc(OC)c2c1NC(=O)CCN1CC(C)CC(C)C1 (centres undefined)	-3.4*	1.5	0.59	-0.21	91	584	266
COc1cc(OC)cc(C(=O)Nc2cccc(NC(C)=O)c2)c1	-3.6*	0.9	-0.81	0.92	89	666	242
CC(=O)Nc1c(C(=O)N2CCCCCC2)cnn1-c1ccccc1Cl	·	·	·	1.3	·	·	·
CCC(O)CNc1nc(SC)nc2sc3c(c12)CCN(C)C3 (centres undefined)	-4.3*	·	0.0092	0.08	67	154*	197
CSc1nc(N(CCO)CCO)c2sc3nc(-c4ccco4)c4c(c3c2n1)CCC4	-3.9*	1.6	-0.89	·	32	524	273
CCOC(=O)N1CCC(Nc2c(NCCCN(C)Cc3ccccc3)c(=O)c2=O)CC1	0.7	1.3	0.049	-0.4	85	·	·
Cc1cc(=O)n2nc(N3CCCC(C(=O)N4CCc5ccccc54)C3)sc2n1 (centres undefined)	-12*	1.1	1.2	1.6	99	33*	224
COc1cccc(-n2ccnc2SCC(=O)NCc2ccccc2)c1	-2.7*	0.8	0.093	·	100	528	191
NC(=O)/C(=N\OC(=O)c1ccco1)c1nc(-c2ccc(Br)cc2)cs1	·	1	·	-0.8	·	·	·
Clc1ccc(OCCSc2ncccn2)cc1	·	0.7	·	-3.2	·	·	·
Cc1ccc(-n2c(C3CC3c3ccc(Cl)cc3)n[nH]c2=S)cc1 (centres undefined)	·	1.1	·	-0.39	·	·	·
Cn1c2ccc(F)cc2c2ncn(Cc3ccco3)c(=O)c21	·	0.9	·	0.16	·	·	·
COCCN(C(=O)Cn1nnc2ccccc21)C(C(=O)NC1CCCC1)c1cccc(OC)c1OC (centres undefined)	-3.9*	1.3	-0.32	0.81	79	600	217
COC(=O)c1ccc(COc2cccc(OC)c2)o1	-2.4*	0.8	0.4	0.27	58	602	264
